Compound activity: PubChem, several laboratories
PKA-R2B activ: PKA-R2B complex activation; 0.079% of 340,000 active; PKA-R2B holoenzyme dissociation, Cy5-IP20 fluorescence polarization; R2B truncated from residue 108, S112A mutant; 0% DMSO only, 100% 113 µM cGMP; P22694+P31323; activation, % at 11.4 µM; AID 504700;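 active means activation above a cutoff set at the mean over all compounds plus 3 SD, cut at about 18% in these data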;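 further: higher means more holoenzyme dissociation and a rise in polarization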
Target sequence (P31323 whole entry, looked up, other chains not shown, the tested form may be a part): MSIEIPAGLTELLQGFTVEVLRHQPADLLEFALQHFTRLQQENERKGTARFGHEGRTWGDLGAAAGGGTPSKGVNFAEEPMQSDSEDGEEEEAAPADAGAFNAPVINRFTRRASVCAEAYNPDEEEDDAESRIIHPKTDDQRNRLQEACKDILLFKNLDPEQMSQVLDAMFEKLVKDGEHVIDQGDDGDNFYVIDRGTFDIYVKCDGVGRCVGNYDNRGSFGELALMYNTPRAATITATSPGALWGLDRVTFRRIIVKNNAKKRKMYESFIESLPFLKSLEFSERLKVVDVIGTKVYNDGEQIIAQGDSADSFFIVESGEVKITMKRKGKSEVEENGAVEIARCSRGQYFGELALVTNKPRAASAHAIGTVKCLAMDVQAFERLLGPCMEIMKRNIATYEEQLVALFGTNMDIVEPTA
MsrA inhibitor: inhibitors of bovine MsrA. AID 651718. 0.75% of 360,000 active. purified bovine MsrA, absorbance read-out. inhibition, % at 15.5 µM
Mot1-301 SUMO: inhibitors of SUMOylation pathway: yeast Mot1-301 growth rescue. S. cerevisiae Mot1-301 growth rescue, ATP luminescence, 38.5C; percent above DMSO median, 100 means doubled. growth rescue, % at 18.8 µM. 1% of 320,000 active. AID 2716;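 active means every valid replicate shows activation above 250% relative to neutral control wells; inactive means the rest, any valid replicate at or below 250%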
PKA-R1A activ: activates the PKA-R1A holoenzyme complex; P00514+P68181; AID 504707; activation, % at 11.4 µM; 0.083% of 340,000 active; PKA-R1A dissociation, Cy5-IP20 fluorescence polarization; scaled: DMSO 0%, 113 µM cGMP 100%;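 active means percent activation above the mean of all tested compounds plus 3 SD, cut at about 19% in these data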;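 further: higher means more PKAc released from R1A so a rise in polarization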
MsrA act: activators of bovine methionine sulfoxide reductase A; purified bovine MsrA, absorbance read-out; activation, % at 10.6 µM; 0.3% of 360,000 active; AID 602163; in the data active means activation above about 7.5%
MsrA conf: bovine MsrA inhibition, confirmed. shares compounds with MsrA inhibitor. purified bovine MsrA, absorbance read-out. inhibition, % at 15.5 µM. 41% of 2,300 active;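 further: coupled to thioredoxin reductase with NADPH and selenocystamine and DMSO as substrate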
Each line names hits and unclear results; the compound was inactive in the other large screens (follow-up assays come after a bar, where shown). Hits are enriched below; roughly 2% of the tested compounds scored in any of these assays. Unless noted, no stated cut-off is given here; in the data, active means inhibition above about 4.5%; inactive means the rest.

CN(C)/N=C/c1ccc(P(c2ccc(/C=N/N(C)C)o2)c2ccc(/C=N/N(C)C)o2)o1	MsrA inhibitor 5.4 (no result: PKA-R2B activ, PKA-R1A activ) | MsrA conf inactive
CC1CCN(CCCOc2ccc(Cl)cc2Br)CC1	none (no result: Mot1-301 SUMO)
COc1ccc2[nH]c(=O)c(CN(C(C)=O)c3ccc(C)cc3C)cc2c1	none
O=Cc1cnc(N2CCN(Cc3ccccc3)CC2)s1	none
Cn1cccc1CC(=O)N/N=C/c1cccc2ccccc12	none
CCOc1cc(/C=N/NC(=O)c2ccc3c(c2)OCCO3)cc(Br)c1O	MsrA inhibitor 6.0 | MsrA conf 6.9
COc1ccccc1/C=C/C=N/NC(=O)c1cccs1	MsrA inhibitor 5.8 | MsrA conf 6.7
Oc1ccc(/C=N\Nc2cc(N3CCOCC3)nc(N3CCOCC3)n2)c(O)c1	MsrA inhibitor 5.3 | MsrA conf inactive
CC1=CC(C)(C)N(C(=O)CSc2nnc(C)s2)c2ccc(C)cc21	none
COc1ccc(CC(=O)N/N=C/C=C/c2ccc3c(c2)OCO3)cc1OC	MsrA inhibitor 5.9 (no result: PKA-R2B activ, PKA-R1A activ) | MsrA conf inactive
O=C(N/N=C/c1sc(=O)[nH]c1-[n+]1ccccc1)c1ccccc1[O-]	none
COc1ccccc1/C=C/C=N/NC(=O)Cc1cccn1C	MsrA inhibitor 5.8 | MsrA conf 4.9
CCOC(=O)/C(C#N)=C1\C=CN(C)C(C)=N1	MsrA inhibitor 6.0 | MsrA conf inactive
C[C@H](CO)N1C[C@H](C)[C@@H](CN(C)S(C)(=O)=O)OCc2cn(nn2)CCCC1=O	none (no result: PKA-R2B activ, Mot1-301 SUMO, PKA-R1A activ, MsrA act)
CCCc1cc(=O)[nH]c(N/N=C/C=C\c2ccccc2)n1	MsrA inhibitor 6.7 | MsrA conf 5.5
CCc1ccc(NC(=O)C2CCCCC2C(=O)O)cc1 (stereo not given)	none
COc1ccc(/C=N/NC(=O)Cc2ccc(Cl)cc2)cc1OC	none
O=c1[nH]c(/C=C\c2ccc(O)cc2)nc(O)c1[N+](=O)[O-]	none
O=C(N/N=C/c1ccc2c(c1)OCO2)c1ccc(Br)o1	MsrA inhibitor 7.5 | MsrA conf 8.3
CC1(C)CC(=O)c2sc(NS(=O)(=O)c3ccc(F)cc3)nc2C1	MsrA inhibitor 5.3 | MsrA conf inactive
CN(CCCn1cnc2c(OCc3ccccc3)ncnc21)Cc1ccco1	none (no result: Mot1-301 SUMO)
COc1cc(C2C3=C(CCCC3=O)Nc3[nH]n(-c4ccccc4)c(=O)c32)cc(OC)c1OC (stereo not given)	none
COc1cc(/C=N/Nc2ccccn2)cc(OC)c1O	MsrA inhibitor 6.0 | MsrA conf inactive
Cc1ccc(C)c(N2CCN(C(C(=O)NC3CCCC3)C(C)C)CC2)c1 (stereo not given)	none (no result: PKA-R2B activ, Mot1-301 SUMO, PKA-R1A activ, MsrA act)
COCCCN1C(=O)C(=O)/C(=C(/O)c2ccc(OC(C)C)cc2)C1c1cccnc1 (stereo not given)	none
CC1(C)CC(=O)c2sc(NC(=O)CN3CCCCC3)nc2C1	MsrA inhibitor 5.2 | MsrA conf inactive
COC(=O)N1C[C@H](Oc2cccc3ccccc23)[C@H]2C[C@@H]1c1ccccc1O2	none (no result: PKA-R2B activ, Mot1-301 SUMO, PKA-R1A activ, MsrA act)
Cc1cc(/C=C(\C#N)C(=O)NCc2ccco2)c(C)n1-c1ccc(C(=O)O)cc1	MsrA inhibitor 6.8 | MsrA conf inactive
C[C@H](CO)N1C[C@H](C)[C@@H](CN(C)C(=O)Nc2ccc(N3CCN(C)CC3)cc2)OCc2cn(nn2)CCCC1=O	none (no result: PKA-R2B activ, Mot1-301 SUMO, PKA-R1A activ, MsrA act)
Cc1ccc(N2C(=O)c3ccccc3C2C(=O)c2cc(C)ccc2O)cc1 (stereo not given)	none
CCOC(=O)c1ccc(Nc2c(OCC)c(=O)c2=O)cc1	MsrA inhibitor 5.9 | MsrA conf inactive
CN1C(=O)c2cccc3c(S(N)(=O)=O)ccc1c23	none
C=CCn1c(SCC(=O)Nc2cc(OC)c(NC(=O)c3ccco3)cc2OC)nnc1-c1ccncc1	MsrA inhibitor 4.7 | MsrA conf inactive
COCCNCCCCOc1ccc(Br)cc1C	none
CN1CCCCC(NC(=O)c2cccs2)C1=O (stereo not given)	none (no result: PKA-R2B activ, Mot1-301 SUMO, PKA-R1A activ, MsrA act)
Cc1cc(C)cc(C(=O)/C=C2\NC(=O)CS2)c1	MsrA inhibitor 5.3 | MsrA conf 5.3
Cc1ccc(N2C(=O)c3ccccc3C2C(=O)c2ccc(O)cc2O)cc1 (stereo not given)	MsrA inhibitor 6.2 | MsrA conf 6.0
